# The supplement of paper PMC8728848
# Many of the other results were omitted from the sample, so the strongest signals are more common in it than they were.
# B1: Clone646PsrP (Streptococcus pneumoniae) (protein)
# chain: MDHHHHHHHHASENLYFQGAPAINASLNIAKSETKVYTGEGVDSVYRVPIYYKLKVTNDGSKLTFTYTVTYVNPKTNDLGNISSMRPGYSIYNSGTSTQTMLTLGSDLGKPSGVKNYITDKNGRQVLSYNTSTMTTQGSGYTWGNGAQMNGFFAKKGYGLTSSWTVPITGTDTSFTFTPYAARTDRIGINYFNGGGKVVESSTTSQSLSQSKSLSVSAS
# Key:
# Assay in all cases: glycan array binding signal (z-score within array); higher = stronger binding
# Details in all cases: glycan notation: IUPAC condensed, linker removed
# [1] = target: Gal(b1-4)GlcNAc(b1-3)[GlcNAc(b1-6)]Gal(b1-4)GlcNAc
# Outline: (§1)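 Glycan array data came from 3228 arrays in the Consortium for Functional Glycomics database, and only arrays with an available protein sequence were kept. Glycan names were put into IUPAC-condensed notation, and columns mapping to the same glycan were averaged. The binding signal is a within-array Z-score, averaged across arrays of one protein sequence run at different concentrations or buffers and across linkers. A negative Z-score can be read as non-binding.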
# Gal(b1-4)GlcNAc6P = target: Gal(b1-4)GlcNAc6P
# Outline: as §1
# Gal3S(b1-4)Glc = target: Gal3S(b1-4)Glc
# Outline: as §1
# Gal3S(b1-4)Glc6S = target: Gal3S(b1-4)Glc6S
# Outline: as §1
# [2] = target: Gal3S(b1-4)[Fuc(a1-3)]GlcNAc6S
# Outline: as §1
# Gal3S6S(b1-4)GlcNAc = target: Gal3S6S(b1-4)GlcNAc
# Outline: as §1
# Gal4S6S(b1-4)GlcNAc = target: Gal4S6S(b1-4)GlcNAc
# Outline: as §1
# Gal6S(b1-4)Glc = target: Gal6S(b1-4)Glc
# Outline: as §1
# [3] = target: GalNAc(a1-3)GalNAc(b1-3)Gal(a1-4)Gal(b1-4)Glc
# Outline: as §1
# [4] = target: GalNAc(a1-3)GalNAc(b1-3)Gal(a1-4)Gal(b1-4)GlcNAc
# Outline: as §1
# GalNAc(b1-4)Gal(b1-4)Glc = target: GalNAc(b1-4)Gal(b1-4)Glc
# Outline: as §1
# GalNAc3S(b1-4)GlcNAc = target: GalNAc3S(b1-4)GlcNAc
# Outline: as §1
# [5] = target: Glc(a1-6)Glc(a1-6)Glc(a1-6)Glc
# Outline: as §1
# [6] = target: GlcNAc(b1-3)Gal(b1-4)GlcNAc(b1-3)Gal(b1-4)GlcNAc(b1-3)Gal(b1-4)GlcNAc(b1-3)Gal(b1-4)GlcNAc(b1-2)Man(a1-3)[GlcNAc(b1-3)Gal(b1-4)GlcNAc(b1-3)Gal(b1-4)GlcNAc(b1-3)Gal(b1-4)GlcNAc(b1-3)Gal(b1-4)GlcNAc(b1-2)Man(a1-6)]Man(b1-4)GlcNAc(b1-4)[Fuc(a1-6)]GlcNAc
# Outline: as §1
# [7] = target: GlcNAc(b1-4)[GlcNAc(b1-6)]GalNAc
# Outline: as §1
# [8] = target: Man(a1-3)[Man(a1-6)]Man(a1-6)[Man(a1-2)Man(a1-3)]Man(b1-4)GlcNAc(b1-4)GlcNAc
# Outline: as §1
# [9] = target: Man(a1-3)[Man(a1-6)]Man(a1-6)[Man(a1-3)]Man
# Outline: as §1
# Man(a1-6)Man = target: Man(a1-6)Man
# Outline: as §1
# [10] = target: Neu5Ac(a2-3)Gal(b1-3)[Fuc(a1-4)]GlcNAc(b1-3)Gal(b1-4)[Fuc(a1-3)]GlcNAc
# Outline: as §1
# [11] = target: Neu5Ac(a2-3)Gal(b1-3)[Neu5Ac(a2-6)]GalNAc
# Outline: as §1
# [12] = target: Neu5Ac(a2-3)Gal(b1-4)GlcNAc(b1-2)Man
# Outline: as §1
# [13] = target: Neu5Ac(a2-3)Gal(b1-4)GlcNAc(b1-2)Man(a1-3)[GlcNAc(b1-4)][Neu5Ac(a2-3)Gal(b1-4)GlcNAc(b1-2)Man(a1-6)]Man(b1-4)GlcNAc(b1-4)GlcNAc
# Outline: as §1
# [14] = target: Neu5Ac(a2-3)[GalNAc(b1-4)]Gal(b1-4)GlcNAc
# Outline: as §1
# [15] = target: Neu5Ac(a2-6)Gal(b1-4)GlcNAc(b1-2)Man(a1-3)[Gal(b1-4)GlcNAc(b1-2)Man(a1-6)]Man(b1-4)GlcNAc(b1-4)GlcNAc
# Outline: as §1
# [16] = target: Neu5Ac(a2-6)Gal(b1-4)GlcNAc(b1-2)Man(a1-3)[GlcNAc(b1-4)][Neu5Ac(a2-6)Gal(b1-4)GlcNAc(b1-2)Man(a1-6)]Man(b1-4)GlcNAc(b1-4)GlcNAc
# Outline: as §1
# [17] = target: Neu5Ac(a2-6)Gal(b1-4)GlcNAc(b1-2)[Neu5Ac(a2-6)Gal(b1-4)GlcNAc(b1-4)]Man(a1-3)[GlcNAc(b1-4)][Neu5Ac(a2-6)Gal(b1-4)GlcNAc(b1-2)[Neu5Ac(a2-6)Gal(b1-4)GlcNAc(b1-6)]Man(a1-6)]Man(b1-4)GlcNAc(b1-4)GlcNAc
# Outline: as §1
# [18] = target: Neu5Ac(a2-6)Gal(b1-4)GlcNAc(b1-3)Gal(b1-4)GlcNAc(b1-2)Man(a1-3)[Neu5Ac(a2-6)Gal(b1-4)GlcNAc(b1-3)Gal(b1-4)GlcNAc(b1-2)Man(a1-6)]GalNAc
# Outline: as §1
# [19] = target: Neu5Ac(a2-6)GalNAc(b1-4)GlcNAc6S
# Outline: as §1
# Neu5Ac(a2-8)Neu5Ac = target: Neu5Ac(a2-8)Neu5Ac
# Outline: as §1
# [20] = target: Neu5Ac(a2-8)Neu5Ac(a2-8)Neu5Ac(a2-8)Neu5Ac(a2-3)[GalNAc(b1-4)]Gal(b1-4)Glc
# Outline: as §1
binder,measurement,setting,value
B1,glycan array binding signal (z-score),[1],-0.238
same,glycan array binding signal (z-score),Gal(b1-4)GlcNAc6P,2.57
same,glycan array binding signal (z-score),Gal3S(b1-4)Glc,1.81
same,glycan array binding signal (z-score),Gal3S(b1-4)Glc6S,1.63
same,glycan array binding signal (z-score),[2],3.08
same,glycan array binding signal (z-score),Gal3S6S(b1-4)GlcNAc,2.75
same,glycan array binding signal (z-score),Gal4S6S(b1-4)GlcNAc,0.386
same,glycan array binding signal (z-score),Gal6S(b1-4)Glc,-0.221
same,glycan array binding signal (z-score),[3],-0.265
same,glycan array binding signal (z-score),[4],-0.546
same,glycan array binding signal (z-score),GalNAc(b1-4)Gal(b1-4)Glc,2.93
same,glycan array binding signal (z-score),GalNAc3S(b1-4)GlcNAc,2.09
same,glycan array binding signal (z-score),[5],3.01
same,glycan array binding signal (z-score),[6],-0.863
same,glycan array binding signal (z-score),[7],-0.205
same,glycan array binding signal (z-score),[8],1.06
same,glycan array binding signal (z-score),[9],3.32
same,glycan array binding signal (z-score),Man(a1-6)Man,4.74
same,glycan array binding signal (z-score),[10],-0.482
same,glycan array binding signal (z-score),[11],-0.254
same,glycan array binding signal (z-score),[12],2.89
same,glycan array binding signal (z-score),[13],-0.995
same,glycan array binding signal (z-score),[14],-0.733
same,glycan array binding signal (z-score),[15],-0.713
same,glycan array binding signal (z-score),[16],-0.966
same,glycan array binding signal (z-score),[17],-0.332
same,glycan array binding signal (z-score),[18],-0.421
same,glycan array binding signal (z-score),[19],-0.113
same,glycan array binding signal (z-score),Neu5Ac(a2-8)Neu5Ac,0.174
same,glycan array binding signal (z-score),[20],-0.64
